Shown are actives, neighbours in structure and some others; about 2.3% of the full set was active somewhere.
UBC13 inh: blocks human UBC13 polyubiquitin chain formation; P61088; TR-FRET; inhibition, % at 20 µM; hit rate 0.47% among 330,000; AID 485273; in the data active = inhibition above about 45%, passing the limit was not always enough
Target sequence (P61088 whole entry, looked up): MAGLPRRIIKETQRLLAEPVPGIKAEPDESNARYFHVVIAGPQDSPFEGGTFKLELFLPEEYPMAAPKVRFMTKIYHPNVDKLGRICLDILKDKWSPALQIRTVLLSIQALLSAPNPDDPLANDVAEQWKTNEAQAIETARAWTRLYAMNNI
MEKK2 WT-MEK5: raises or lowers MEK5 binding to wildtype human MEKK2 PB1 domain; Q9Y2U5; bead flow cytometry, Alexa488-MEK5 binding to MEKK2 WT; actives lie on both sides; binding response (% of control), % at 10 µM; hit rate 1.1% among 290,000; in the data active = binding response below about 67% or above about 130%
MEKK3 PB1 HTS: modulators (inhibitors or enhancers) of MEK5 binding to human MEKK3 PB1 domain | Q99759 | bead-based flow cytometry, Alexa488-MEK5 binding to MEKK3; actives lie on both sides; 0 = blocked by unlabeled MEK5, 100 = vehicle | binding response (% of control), % at 10 µM | hit rate 1.4% among 290,000 | AID 1529;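 active = binding response more than 3 SD above or below the average of its plate-row segment, actives on both sides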;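 note: Alexa488 bead fluorescence after subtracting the streptavidin-only scavenger bead signal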
MEKK2 mut-MEK5: signal of MEK5 binding to mutant human MEKK2 PB1 domain; bead flow cytometry, Alexa488-MEK5 binding to MEKK2 mutant; percent response, % at 10 µM; hit rate 0.35% among 290,000; AID 1530; in the data active = percent response above about 24%, passing the limit was not always enough
MEKK2wt confirm: raises or lowers MEK5 binding to wildtype human MEKK2, retest | shares compounds with MEKK3 PB1 HTS | bead flow cytometry, Alexa488-MEK5 binding to MEKK2 WT; actives lie on both sides | binding response (% of control), % at 10 µM | hit rate 2.4% among 5,900; in the data active = binding response below about 16% or above about 210%; inactive = in between
MEKK2mut-MEK5: signal of MEK5 binding to mutant human MEKK2, retest | shares compounds with MEKK3 PB1 HTS | bead flow cytometry, Alexa488-MEK5 binding to MEKK2 mutant | percent response, % at 10 µM | hit rate 2% among 5,900 | AID 1893; in the data active = percent response mostly above about 71%, no sharp cut-off; inactive = mostly below about 38%;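 note: higher means compound restores mutant binding toward wildtype level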
MEKK3 confirm: confirmation of inhibitors of MEK5 binding to human MEKK3. shares compounds with MEKK3 PB1 HTS. bead flow cytometry, Alexa488-MEK5 binding to MEKK3; hits give low values. binding response (% of control), % at 10 µM. hit rate 1.8% among 5,900. AID 1894;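 active = binding response below 72% of control, or above a set upper limit, though filed actives all read lower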;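 note: 100% = DMSO only wells and 0% = binding blocked by excess unlabeled MEK5; lower values mean stronger disruption of MEK5 binding to MEKK3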
Numbers without * were called inactive; i = inactive; · = not tested or not shown; [ ] = dose if it differs, or a comment.

SMILES	UBC13 inh	MEKK2 WT-MEK5	MEKK3 PB1 HTS	MEKK2 mut-MEK5	MEKK2wt confirm	MEKK2mut-MEK5	MEKK3 confirm
CCCS(=O)(=O)N1CCN(CC2CC3C=CC2C3)CC1 (centres undefined)	-4	104	108	24*	106	12	108
CCOc1ccc(-n2cc(C(=O)Nc3cccc(Cl)c3)c3cc(OC)c(OC)cc3c2=O)cc1	10	3.0*[inhibitor]	2.0*[inhibitor]	-18	97	-4	101
N#CC1=C(N)OC2=C(C(=O)CCC2)[C@]12C(=O)N(CC(N)=O)c1ccccc12	7	-1.0*[inhibitor]	0.0*[inhibitor]	-21	104	1	97
COc1cc(OC)c(C(=O)OCC(=O)NCCC2=CCCCC2)cc1OC	-6	·	·	·	·	·	·
Clc1ccc(OCCCN2CCc3ccccc3C2)c(Br)c1	9	134*	105	20	102	-1	101
CCN1CCN(c2nc(-c3ccccc3)nc3ccccc23)CC1	3	116	142*	1	118	15	104
Cc1no[n+]([O-])c1COc1ccc(/C=C(\C#N)C(N)=O)cc1	-10	104	134*	1	105	3	100
CC1=C(C(=O)OC(C)C)C(c2ccc3c(c2)OCO3)NC(=O)N1 (centres undefined)	3	112	108	10	·	·	·
COc1ccc(-c2nsc3c(N4CCCC4)ncnc23)cc1	7	-2.0*[inhibitor]	-1.0*[inhibitor]	-15	98	-2	98
CCOc1ccccc1NC(=O)COC(=O)c1c[nH]c2ccccc12	-1	·	·	·	·	·	·
COc1ccccc1Nc1nc(-c2sc(N)nc2C)cs1	-12	96	93	2	·	·	·
Cc1ccc(S(=O)(=O)N(C)C)cc1NC(=S)NNC(=O)C1CC1	-3	105	131*	0	99	-1	99
O=C(Nc1nccs1)c1ccc(-c2ccc(F)cc2)o1	17	109	106	3	·	·	·
COc1cc2c(cc1NC(=O)c1ccc3c(c1)OCO3)oc1ccccc12	14	-5.0*[inhibitor]	99	-34	95	-4	99
COc1ccc(S(=O)(=O)N2CCC(n3cnc4cc(C(F)(F)F)ccc43)CC2)cc1	-3	107	126*	4	105	1	103
S=C(Nc1ccc(Cl)cc1)NC1CCCCC1	9	101	102	4	·	·	·
COCCN(C(=O)Nc1ccc(OC)cc1OC)C1CCN(C(C)C)CC1	2	91	81*[inhibitor]	-8	99	-4	95
O=C(COC(=O)C1CC(O)CN1S(=O)(=O)c1ccccc1[N+](=O)[O-])c1ccc[nH]1 (centres undefined)	-12	·	·	·	·	·	·
CN(C)c1ccc(/C=C2\SC(=S)N(Nc3ncc(C(F)(F)F)cc3Cl)C2=O)cc1	-282	305*	97	309*	34	-35	56*
c1ccc(CNc2nc(-c3cccnc3)nc3ccccc23)cc1	15	95	95	2	·	·	·
CCn1c(COC(=O)CNC(=O)c2ccccc2)nc2cc(S(=O)(=O)N(C)C)ccc21	5	·	·	·	·	·	·
COc1ccc(CN2C3CCC2CC(NC(=O)c2cc(OC)c(OC)c(OC)c2)C3)cc1 (centres undefined)	8	121	109	5	·	·	·
Nc1nc(Nc2ccccc2)nc(NCc2ccco2)c1[N+](=O)[O-]	-2	99	105	-2	·	·	·
Cc1ccc(C)c(S(=O)(=O)NCCCc2ccccc2)c1	-6	98	101	-1	·	·	·
O=C(COC(=O)Cn1nnc2ccccc21)NC1CCCC1	0	101	102	-2	·	·	·
SMILES	UBC13 inh	MEKK2 WT-MEK5	MEKK3 PB1 HTS	MEKK2 mut-MEK5	MEKK2wt confirm	MEKK2mut-MEK5	MEKK3 confirm
CNC(=S)NNC(=O)c1cccn(Cc2cccc(C(F)(F)F)c2)c1=O	-1	100	99	-4	·	·	·
COc1ccc(Cn2c(SCc3cc(C)ccc3C)nc3cc(OC)c(OC)cc3c2=N)cc1	44	174*	107	38	205	57	101
NC(N)=N/N=C/c1ccc(OCc2ccccc2Cl)cc1	74*	208*	111	49*	209*	45	103
COc1ccccc1Oc1nc2ccccn2c(=O)c1/C=C(\C#N)C(=O)Nc1c(C)n(C)n(-c2ccccc2)c1=O	-10	94	93	-15	·	·	·
CCC1(c2ccc(Cl)cc2)NC(=S)N(c2ccccc2)N1 (centres undefined)	-1	107	128*	0	98	-2	99
CCn1c(N2CCN(C(=O)C34CC5CC(CC(C5)C3)C4)CC2)nc2ccccc21	11	0.0*[inhibitor]	0.0*[inhibitor]	-15	99	-3	98
CN(CC(=O)Nc1ccc(Cl)c(C(F)(F)F)c1)C(=O)c1ccc(OCC2CCCO2)cc1 (centres undefined)	-2	·	·	·	·	·	·
Cc1onc(-c2ccccc2)c1-c1n[nH]c(=S)n1-c1ccccc1	2	102	103	0	·	·	·
CCN1C(=O)/C(=C\C=C2/C=CC=CN2CC)SC1=S	i	104	105	-1	·	·	·
O=C(CCCSc1ccc(Cl)cc1)Nc1cc(S(=O)(=O)N2CCOCC2)ccc1O	22	·	·	·	·	·	·
Cc1ccccc1-c1nn(-c2ccc(F)cc2F)cc1CNCCN(C)C	12	150*	86	23	144	30	106
CCOC(=O)CCC(NC(=O)CCCC(=O)NC(CCC(=O)OCC)C(=O)OCC)C(=O)OCC (centres undefined)	-5	108	129*	1	104	-1	108
COCCNC(=O)CSc1nc(-c2ccc(OC)c(OC)c2)cc(C(F)(F)F)n1	-2	87	79*[inhibitor]	-12	93	0	89
COc1cc2ccccc2cc1C(=O)NC(=S)Nc1cc(C(=O)O)ccc1C	-12	110	129*	0	100	0	103
Cc1ccc(CN2CCSc3ccc(C(=O)NCc4ccco4)cc32)cc1	18	58*[inhibitor]	56*[inhibitor]	-15	100	-2	105
CN1C(=O)Cc2cc(S(=O)(=O)NCc3c(F)cccc3Cl)ccc21	2	96	102	-3	·	·	·
CCN1CCN(C(c2ccccc2)c2nnnn2Cc2ccccc2)CC1 (centres undefined)	5	139*	144*	9	114	17	108
CC1CCCCC12NC(=O)N(CC(=O)N1CCc3ccccc3C1)C2=O (centres undefined)	-2	·	·	·	·	·	·
CCN1CCC(C(N)=O)CC1	-2	0.0*[inhibitor]	0.0*[inhibitor]	-35	100	5	105
COc1ccc(N=c2oc3ccc(OC)cc3cc2-c2nc3ccccc3[nH]2)cc1	-7	105	124*	5	101	6	100
C#CCOCCOCCOCCNc1nc(N2CCN(C(=O)[C@H](CCC(=O)O)n3cc([C@@H](N)CO)nn3)CC2)nc(N2CCN(C(=O)[C@H](CCC(=O)O)n3cc([C@@H](N)CCSC)nn3)CC2)n1	-6	·	·	·	·	·	·

From PubChem BioAssay
